From PubChem BioAssay (Tox21) come the findings set out here.

Values without a mark were called inactive. Records with an inconclusive call do not appear. Active and inactive are the calls of the source. Calls follow the shape of the full dose curve.

Assay [1] concerns the target Acetylcholinesterase (Homo sapiens) (UniProt P22303). The assay is described as follows: Acetylcholinesterase (AChE) small molecule antagonists: colormetric cell-based qHTS assay (AID 1347395). Also: nearly all actives have a fitted effect of over 30% in size. Also: potency is read from the fitted curve at half-maximal effect. The method in brief: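 In this cell-based qHTS, attached SH-SY5Y cells were treated with test chemicals for 30 min, after which acetylthiocholine hydrolysis was followed by DTNB colour development over 90 min at 37 C.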
(In qHTS, concentration-response curves come from the screen itself.)

For assay [2] the target is unchanged. As to the kind of experiment: Acetylcholinesterase (AChE) small molecule antagonists: enzyme-based qHTS assay (AID 1347397). Also: nearly all actives have a fitted effect of over 55% in size. Conditions: Potency: AChE enzyme activity inhibition; outcome: AChE enzyme activity inhibition. The method in brief: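 Colorimetric DTNB readout of acetylthiocholine hydrolysis, 10 min at room temperature, after 30 min room-temperature exposure of 50 mU/mL recombinant human enzyme to compound; DMSO vehicle control.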

For assay [3] the target is unchanged. As to the kind of experiment: Acetylcholinesterase (AChE) small molecule antagonists: fluorescence cell-based qHTS assay (AID 1347398). Also: nearly all actives have a fitted effect of over 50% in size. Also: potency is read from the fitted curve at half-maximal effect. Conditions: Potency: AChE activity; outcome: AChE activity. The method in brief:
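Cellular AChE activity read as thiocholine from acetylthiocholine hydrolysis, detected by Thiolite Green fluorescence at 490/520 nm after 40 min at room temperature. Compounds were pre-incubated 30 min at 37 C on adherent SH-SY5Y cells.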

Assay [4] has the same target. The assay is described as follows: Acetylcholinesterase (AChE) small molecule antagonists: enzyme-based qHTS assay with human liver microsomes (AID 1347399). Also: nearly all actives have a fitted effect of over 60% in size. Particulars: Potency: qHTS inhibition; outcome: qHTS inhibition. The method, boiled down:
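Recombinant human AChE (50 mU/mL in the enzyme mix) and human liver microsomes (0.25 mg/mL final) were preincubated with compound and NADPH (0.25 mg/mL final) for 30 min at 37 C. Acetylthiocholine/DTNB was then added; thiocholine was read colorimetrically after 10 min at room temperature.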
% is scaled to controls: 0 for no effect and ±100 for the full control effect.

Sequence of Acetylcholinesterase (Homo sapiens) (P22303 whole entry, looked up): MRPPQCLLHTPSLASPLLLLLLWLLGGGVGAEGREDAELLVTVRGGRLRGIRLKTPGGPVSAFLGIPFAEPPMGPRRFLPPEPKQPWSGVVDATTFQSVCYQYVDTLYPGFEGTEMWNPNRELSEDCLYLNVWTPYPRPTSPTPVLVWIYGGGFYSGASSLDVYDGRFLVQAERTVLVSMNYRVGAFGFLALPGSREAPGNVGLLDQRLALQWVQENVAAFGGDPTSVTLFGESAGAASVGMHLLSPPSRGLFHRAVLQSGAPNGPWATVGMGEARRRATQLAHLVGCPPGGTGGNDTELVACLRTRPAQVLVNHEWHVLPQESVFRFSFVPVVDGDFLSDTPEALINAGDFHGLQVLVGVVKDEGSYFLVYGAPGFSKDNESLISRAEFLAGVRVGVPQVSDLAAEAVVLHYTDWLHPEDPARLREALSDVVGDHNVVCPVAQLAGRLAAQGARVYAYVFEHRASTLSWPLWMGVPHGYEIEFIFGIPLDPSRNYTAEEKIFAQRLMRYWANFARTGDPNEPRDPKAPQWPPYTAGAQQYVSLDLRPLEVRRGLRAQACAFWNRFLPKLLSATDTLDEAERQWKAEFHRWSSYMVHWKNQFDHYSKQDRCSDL

On to `CC(=O)c1cc(C)oc1C`, for which the Potency entry in assay [1], in assay [2] and in assay [3] was “inactive” in each case.

For the compound `O=C1OC[C@H](Cc2cccc(O)c2)[C@H]1Cc1cccc(O)c1`, the Potency result in assay [1], in assay [2] and in assay [3] was “inactive” throughout.

With `CCC(Cl)CCC(Cl)C(Cl)CC(Cl)C(Cl)C(Cl)CCl` (stereo not drawn), the Potency result in assay [1], in assay [2] and in assay [3] was “inactive” each time.

In the case of `COc1c(C)c2c(c(O)c1C/C=C(\C)CCC(=O)O)C(=O)OC2`, the Potency result in assay [1] and in assay [2] was “inactive” each time.

`C=CCc1cc(S(=O)(=O)c2ccc(O)c(CC=C)c2)ccc1O`: in assay [1], the Potency result was “inactive”.

As to `COc1cc(C(C)=O)ccc1OCCCN1CCC(c2noc3cc(F)ccc23)CC1`, the Potency in assay [1] was 19.5 µM (active). For the same compound, in assay [2], the Potency result was “inactive”.

For `COc1cc2nc(Cl)nc(N)c2cc1OC`, the Potency entry in assay [1], in assay [2] and in assay [3] was “inactive” in each case.

As to `Cc1ccc(C(C)OC(=O)C2(C)CCC(C(=O)O)C2(C)C)cc1` (stereo not drawn), the Potency result in assay [1], in assay [2] and in assay [3] was “inactive” throughout.

Consider `CCCCCCCC/C=C\CCCCCCCC(=O)N(CCO)CCO`, for which the Potency result in assay [1] and in assay [2] was “inactive” throughout. Further, the Potency in assay [3] is 19.9 µM (active).

With `COc1ccc(/C=C/S(=O)(=O)NC(=O)c2ccc(C)cc2Cl)cc1`, the Potency entry in assay [1], in assay [2] and in assay [3] was “inactive” throughout.

As to `O=C1c2ccccc2C(=O)C1(O)O`, the Potency result in assay [1], in assay [2] and in assay [3] was “inactive” each time.

Take `COP(=O)(O)OP(=O)(O)OC`: the Potency entry in assay [1] and in assay [2] was “inactive” in each case.

Consider `CCC(C)S` (stereo not drawn), for which the activity, negative = inhibition in assay [1] was 1.56% [at 4.07 µM]. The activity change, negative = inhibition in assay [2] is 0.922% [at 4.07 µM]; in assay [3], 4.18% [at 3.98 µM].

`CC(C)=CCC/C(C)=C\C#N`: the Potency entry in assay [1], in assay [2] and in assay [3] was “inactive” in each case.

Turning to `CC(C)C(=O)OCCc1ccccc1`, the Potency result in assay [1], in assay [2] and in assay [3] was “inactive” throughout.

For the compound `CC(=O)SCC(CC(=O)c1ccc(C)cc1)C(=O)O` (stereo not drawn), the Potency result in assay [1], in assay [2] and in assay [3] was “inactive” in each case.

Turning to `CC(=O)OCC(=O)[C@@]12OC(C)(C)O[C@@H]1C[C@H]1[C@@H]3C[C@H](F)C4=CC(=O)C=C[C@]4(C)[C@@]3(F)[C@@H](O)C[C@@]12C`, the Potency entry in assay [1], in assay [2] and in assay [3] was “inactive” in each case.

Turning to `CCC(=O)Oc1ccc2c(c1)CC[C@@H]1[C@@H]2CC[C@@]2(C)[C@H]1C[C@@H](OC(=O)CC)[C@@H]2OC(=O)CC`, the Potency result in assay [1] and in assay [2] was “inactive” each time.

For `CC(=O)Nc1ccc(S(N)(=O)=O)cc1`, the Potency entry in assay [1], in assay [2] and in assay [3] was “inactive” throughout.

As to `CCCCCCCCCCCCCCCCN(C)C`, the activity, negative = inhibition in assay [1] was -4.82% [at 10.5 µM]. Moreover, the activity change, negative = inhibition was -0.395% [at 10.5 µM] in assay [2] and -5.81% [at 10.5 µM] in assay [3].

For the compound `CCCCCCCCCCCBr`, the Potency entry in assay [1], in assay [2] and in assay [3] was “inactive” throughout.

On to `c1ccc(C(O[C@@H]2CCCN(CCc3ccc4c(c3)OCO4)C2)c2ccccc2)cc1`, for which the Potency result in assay [1] and in assay [2] was “inactive” in each case.

Turning to `Cc1ccc(N)cc1S(=O)(=O)O`, the Potency entry in assay [1] and in assay [2] was “inactive” throughout.

As to `CCCCC/C=C\C=C\C(=O)OCC`, the Potency result in assay [1] and in assay [2] was “inactive” throughout.

`CCCCCCCCCCCl`: the Potency result in assay [1], in assay [2] and in assay [3] was “inactive” each time.

Regarding `CCCCc1ccc2cccc(S(=O)(=O)O)c2c1`, the Potency entry in assay [1], in assay [2] and in assay [3] was “inactive” in each case.

Regarding `C=CC(C)=CCC=C(C)C`, the Potency entry in assay [1], in assay [2] and in assay [3] was “inactive” in each case.

On to `Cc1oc(=O)oc1COC(=O)[C@@H]1N2C(=O)[C@@H](NC(=O)[C@H](N)c3ccccc3)[C@H]2SC1(C)C`, for which the Potency result in assay [1] and in assay [2] was “inactive” each time.

Take `CCCCCCCCN1CCCC1=O`: the Potency result in assay [1] and in assay [2] was “inactive” throughout.

For `CN(CCCN1c2ccccc2CCc2ccccc21)CC(=O)c1ccc(Cl)cc1`, the Potency result in assay [1], in assay [2] and in assay [3] was “inactive” throughout.

`O=C(N[C@H](CO)[C@H](O)c1ccc([N+](=O)[O-])cc1)C(Cl)Cl`: the Potency result in assay [1], in assay [2] and in assay [3] was “inactive” in each case.

For the compound `COc1ccc(C(=O)Nc2ccccc2)cc1[N+](=O)[O-]`, the Potency in assay [1] is 35.9 µM (active). For the same compound, in assay [2], the Potency result was “inactive”.

`CC[C@@H](N)CO`: the Potency result in assay [1], in assay [2] and in assay [3] was “inactive” each time.

As for `CC(NC(CCc1ccccc1)C(=O)O)C(=O)N1C(=O)N(C)CC1C(=O)O` (stereo not drawn), the Potency entry in assay [1], in assay [2] and in assay [3] was “inactive” each time.

Consider `COc1ccc(OC)c(Cl)c1`, for which the Potency entry in assay [1], in assay [2] and in assay [3] was “inactive” each time.

Take `CCN(CC)CCNC(=O)COc1ccc(OC)cc1`: the Potency entry in assay [1] and in assay [2] was “inactive” in each case.

As to `CNC(=O)c1c(I)c(NC(C)=O)c(I)c(C(=O)O)c1I`, the Potency entry in assay [1] and in assay [2] was “inactive” each time.

Turning to `N#CCc1cccc(C(F)(F)F)c1`, the Potency entry in assay [1], in assay [2] and in assay [3] was “inactive” in each case.

Consider `CC1=C(/C=C/C(C)=C\C=C\C(C)=C\C(=O)O)C(C)(C)CCC1`, for which the Potency entry in assay [1] and in assay [2] was “inactive” in each case.

As for `CCO[Si](OCC)(OCC)OCC`, the Potency entry in assay [1], in assay [2], in assay [3] and in assay [4] was “inactive” each time.

Take `CCCCCCCCCCCCCC(=O)OC`: the Potency entry in assay [1], in assay [2], in assay [3] and in assay [4] was “inactive” throughout.

Take `CCOC(=O)/C=C/C(=O)OCC`: the Potency entry in assay [1], in assay [2], in assay [3] and in assay [4] was “inactive” each time.

For `CCCCN1C=CN(C)C1`, in assay [1], the activity, negative = inhibition is 0.291% [at 23.6 µM]. Moreover, the figures for the activity change, negative = inhibition in assay [2], in assay [3] and in assay [4] were 1.48% [at 23.6 µM], -2.29% [at 23.8 µM] and 0.0718% [at 23.6 µM], respectively.
